Here are results for 28 compounds from PubChem BioAssay AID1220 (Sanford-Burnham Center for Chemical Genomics, 2008).

SMILES strings stand for the structures. Out of some 190,000 compounds screened, about 1,300 (0.68%) were called active. No stated cut-off is given here; in the data, active means inhibition above about 50%; inactive means the rest. Only a selection was taken, and actives are over-represented in it overall.

Sequence of Mannose-6-phosphate isomerase (Homo sapiens) (P34949 whole entry, looked up): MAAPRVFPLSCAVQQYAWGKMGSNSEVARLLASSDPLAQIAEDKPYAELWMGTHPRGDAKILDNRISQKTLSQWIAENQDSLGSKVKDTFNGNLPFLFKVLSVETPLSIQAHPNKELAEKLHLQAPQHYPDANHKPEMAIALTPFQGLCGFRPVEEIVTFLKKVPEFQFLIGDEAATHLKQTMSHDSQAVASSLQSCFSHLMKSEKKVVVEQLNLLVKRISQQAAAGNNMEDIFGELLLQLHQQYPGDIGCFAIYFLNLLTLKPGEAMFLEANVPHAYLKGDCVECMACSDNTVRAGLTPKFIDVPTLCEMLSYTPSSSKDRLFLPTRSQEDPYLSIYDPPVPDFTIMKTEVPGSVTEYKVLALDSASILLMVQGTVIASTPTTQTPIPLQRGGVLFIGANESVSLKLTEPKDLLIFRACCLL

This assay has as its target Mannose-6-phosphate isomerase (Homo sapiens) (UniProt P34949). The assay can be described thus: human PMI inhibitors, high substrate, primary screen, biochemical, fluorescence intensity, high mannose 6-phosphate (AID 1220). Particulars: recombinant PMI enzyme, coupled fluorescence intensity; at 20 µM; active compounds read high.
For the compound `CCN1CCN(Cc2cc(Br)cc(OC)c2O)CC1`, the inhibition (as a rule, the drop in the measured response relative to a control, in per cent) is 18% (inactive).
For `CC(=O)c1ccc2c(c1)C1C(Cl)C(Sc3ccccc3[N+](=O)[O-])CC1C(C(=O)O)N2` (stereo not drawn), the inhibition is -51.9% (inactive).
As for `CCCC1=C(C(=O)OCC)C2(C(=O)Nc3ccc(C)cc32)C(C#N)=C(N)O1` (stereo not drawn), the figure is 8.5% (inactive).
For `CCOc1ccc(-n2c(O)c(C=Nc3ccc(N(CC)CC)cc3)c(=O)[nH]c2=O)cc1`, the inhibition is 18.2% (inactive).
For the compound `O=[N+]([O-])c1ccc(N2CCNCC2)c2ncccc12`, the inhibition is 29% (inactive).
As for `COc1ccc(OC)c(N2C(=O)NC(=O)/C(=C\c3ccc([N+](=O)[O-])s3)C2=O)c1`, the figure is -46.8% (inactive); as for `COc1cc(/C=C2\C(=O)NC(=O)N(c3ccccc3)C2=O)cc(OC)c1O`, 13% (inactive).
On to `Cc1cccc(NC(=O)N2CCCC2)c1`, for which the inhibition was -7.3% (inactive).
As for `CC(C)OCCCNC(=O)c1c(N)n(Cc2cccs2)c2nc3ccccc3nc12`, the figure is 57.4% (active).
As for `N#Cc1cc2c(nc1SCC(=O)Nc1ccc(Cl)cc1)C1CCN2CC1`, the figure is -2.2% (inactive); as for `CC(C(=O)c1c[nH]c2ccccc12)N1CCc2ccccc2C1` (stereo not drawn), 6.1% (inactive).
Regarding `O=C(c1cc(-c2ccccc2)on1)N1CCC2(CC1)OCCO2`, the inhibition was -0.7% (inactive).
Turning to `COc1ccc(CN2CCCC(C(=O)c3sccc3C)C2)cc1O` (stereo not drawn), the inhibition was 1.4% (inactive).
As for `Cc1cc(OCC(=O)Nc2c(C)n(C)n(-c3ccccc3)c2=O)c2c3c(c(=O)oc2c1)CCC3`, the figure is 10.1% (inactive).
For the compound `Cc1ccc(-n2c(O)c(/C=N/N3CCOCC3)c(=O)[nH]c2=S)cc1`, the inhibition is 29% (inactive).
For the compound `Cc1cc(N2CCCC2)ccc1C=C(C#N)C#N`, the inhibition is 7.1% (inactive).
As for `CC1CCN(S(=O)(=O)c2ccc(NN=C(C#N)C#N)cc2)CC1`, the figure is -24.1% (inactive); as for `O=C(Cn1cnc2sc3c(c2c1=O)CCCC3)NCCC(=O)N1CCC2(CC1)OCCO2`, 1.1% (inactive).
As to `COc1cc(/C=C2\C(=O)NC(=O)N(c3ccc(C)cc3)C2=O)cc(OC)c1O`, the inhibition is 67.6% (active).
Regarding `CN(CCOc1ccc(C=C2C(=O)NC(=O)NC2=O)cc1)c1ccccn1`, the inhibition was -5.1% (inactive).
As to `CC(=O)c1ccc2c(c1)C1C(Cl)C(Sc3ccccc3[N+](=O)[O-])CC1C(c1ccccc1[N+](=O)[O-])N2` (stereo not drawn), the inhibition is 63.2% (active).
As to `CC1CN(c2ccc([N+](=O)[O-])c3cccnc23)CC(C)N1` (stereo not drawn), the inhibition was 63.1% (active).
As for `Cc1ccc(O)c(CN2CCN(c3ccccc3)CC2)c1`, the figure is 4.3% (inactive).
As for `Cc1ccccc1-n1c(O)c(/C=N/N2CCOCC2)c(=O)[nH]c1=S`, the figure is 55.7% (active); as for `CCCCCn1c(=O)c(C(=O)Nc2ccncc2)c(O)c2ccccc21`, -5.5% (inactive); as for `CC(C)Oc1cccc(C(=O)C2CCCN(Cc3ccon3)C2)c1` (stereo not drawn), 4% (inactive).
Take `Cc1nc2cc(-c3ccccc3)nn2c(C)c1CCC(=O)N1CCC2(CC1)OCCO2`: the inhibition was 12.2% (inactive).
For the compound `CN1C[C@H](CNC(=O)OCc2ccccc2)C[C@@H]2c3cccc4c3c(cn4C)C[C@H]21`, the inhibition is 58.2% (active).
